In the library only some 2.4% were active in any assay of this set; here they are far more common.
AmpC det inh = blocks E. coli AmpC beta-lactamase in presence of detergent. P00811. purified AmpC, nitrocefin hydrolysis with detergent. Potency, µM (highest dose often 28.7 µM), inactives show at the highest dose activity change, negative = inhibition. 71,000 compounds, 0.09% hits. AID 584; active = well fitted curve in the direction sought with a large enough effect; inconclusive = small, poorly fitted or top-dose-only effect; also: % is scaled to controls: 0 for no effect and ±100 for the full control effect
Target sequence (P00811 whole entry, looked up): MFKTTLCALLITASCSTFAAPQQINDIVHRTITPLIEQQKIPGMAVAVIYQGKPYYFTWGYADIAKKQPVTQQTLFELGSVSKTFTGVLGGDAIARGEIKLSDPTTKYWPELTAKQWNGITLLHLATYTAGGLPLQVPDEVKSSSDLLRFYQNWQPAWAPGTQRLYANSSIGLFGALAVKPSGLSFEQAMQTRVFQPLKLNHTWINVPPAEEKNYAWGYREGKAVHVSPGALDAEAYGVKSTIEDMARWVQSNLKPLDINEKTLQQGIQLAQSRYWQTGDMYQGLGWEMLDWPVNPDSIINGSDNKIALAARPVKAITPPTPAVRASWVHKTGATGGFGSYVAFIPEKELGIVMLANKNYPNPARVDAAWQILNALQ
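E. coli AmpC (5.3 nM) in 20 mM phosphate pH 7.0 with 0.01% Triton X-100, preincubated 15 min RT with compound; nitrocefin (2 uL of 800 uM stock) hydrolysis followed by 480 nm absorbance every 20 s over 4 min.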
AmpC nodet inh = AmpC beta-lactamase inhibition, detergent-free assay; Potency, µM (top dose mostly 28.7 µM), for the others: top-dose activity change, negative = inhibition; AmpC nitrocefin hydrolysis, absorbance 480 nm, no detergent; 71,000 compounds, 1.8% hits; also: % of control where 0% means no effect
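Enzyme, pH 7.0 phosphate. Compound titrations were pre-incubated with AmpC for 15 min at room temperature before nitrocefin (stock 800 uM) addition; product formation was recorded at 480 nm every 20 s for 4 min.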
Anthrax LT inh = blocks cellular internalization of anthrax lethal toxin; Cells, anthrax lethal toxin internalization, FRET ratio (460/530); Potency, µM (titrated, usually from 40 µM), without a hit: top-dose activity change, negative = inhibition, actives largely listed as inhibitors; 70,000 compounds, 0.67% hits; AID 912; also: % is scaled to controls: 0 for no effect and ±100 for the full control effect; nearly all actives have a fitted effect of over 50% in size
Prx2 Sm inh = Schistosoma mansoni Prx2 inhibition; S. mansoni Prx2 activity coupled to TGR/GSH (TGR is thioredoxin glutathione reductase), NADPH fluorescence loss, qHTS; 65,000 compounds, 0.07% hits; Potency, µM
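Purified S. mansoni TGR and Prx2 in pH 7.4 phosphate buffer with EDTA and Tween-20 were preincubated with compounds for 15 min. Further NADPH/GSH was added, then a 2.5 mM H2O2 aliquot initiated turnover, followed kinetically by NADPH fluorescence.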
Active calls of the source: *; i = inactive; ? = inconclusive; · = no result given; ! = a repeat was not active; [ ] = remark or other dose. Unless noted, calls follow the shape of the full dose curve. Potency is read from the fitted curve at half-maximal effect.

SMILES | AmpC det inh | AmpC nodet inh | Anthrax LT inh | Prx2 Sm inh
CCN(CC)c1ccc(C(=O)Nc2cccc(F)c2)cc1 | 3% | -21% | 10µM* | >57
Cc1cccc(CNc2nc(-c3ccccc3CN(C)C)nc3ccccc23)c1 | 8% | 84% | ? | >57
O=C(NCc1ccc2c(c1)OCO2)Oc1ccccc1 | 13% | 4µM*[single pt active] | -8% | >57
CCc1cc2c(nc1CC)CCN(CC/C(C)=N/O[C@@H](C)CN1CCCc3nc(C)c(C)cc31)C2 | · | · | 2%[1.6 µM] | ·
CC1CCN(C(=O)CSc2nnc(Cn3c(=O)sc4ccccc43)n2C)CC1 | 16% | ? | 2% | >57
COc1ccc(N2CSC3=C(C#N)C(c4ccc(OC)c(OC)c4)CC(=O)N3C2)c(OC)c1 (stereo unspecified) | 3% | 48% | 5% | ·
COc1c2c(c3c(c1CCC(=O)O)OC(C)(C)C=C3)OC(C)(C)C=C2 | -2%[5.75 µM] | 3%[5.75 µM] | -2%[8 µM] | >57
Cc1cc(C)n2nc(S(=O)(=O)NCCc3ccccc3)nc2n1 | 14% | 4µM*[single pt active] | -10% | >57
CC(C)NC(=O)c1cc2c(-c3ccc(Cl)cc3)nn(C)c2s1 | 11% | 0.79µM*[single pt active] | -4% | >57
Fc1cccc2sc(Nc3nnc(-c4ccccc4)o3)nc12 | -1% | 13µM*[single pt active] | -2% | >57
CCN(C(=O)c1cnc(N2CCN(c3ncccn3)CC2)c2ccccc12)c1cccc(Cl)c1 | -4% | 95% | 16µM* | >57
Cc1ccc(OCc2nc(-c3ccccc3)no2)c(C)c1 | 3% | -10% | ? | ·
CN(C)CCN(Cc1ccccc1)S(=O)(=O)c1cccc2cccnc12 | 15% | 15% | -4% | >57
Cc1nnc2ccc(N3CCN(C)CC3)nn12 | 5% | -8% | 0% | ·
COc1ccc(Cn2c(C)nc3c(c2=O)c2nc4ccccc4nc2n3Cc2ccco2)cc1 | 13% | 49% | ? | >57
Cc1nc2ccccc2c2oc(C(=O)NCCN3CCN(C)CC3)cc12 | 6% | -16% | ? | >57
COc1ccccc1-c1cc(C(F)(F)F)nc(S(=O)(=O)CCCC(=O)N2CCOCC2)n1 | -2% | 83% | 1.6µM* | >57
COC(=O)N1CCN(C(=O)Cc2ccc(Cl)c(Cl)c2)[C@H](CN2CCCC2)C1 | 1% | 36% | ? | 14*!
Cc1onc(-c2ccccc2)c1C(=O)Nc1ccc2c(c1)OCO2 | 4% | -6% | -13% | ·
CNc1ncnc2c1ncn2[C@H]1C[C@H](OP(=O)(O)O)[C@H](COP(=O)(O)O)O1 | -1% | 2% | ? | >57
COc1ccc(C)cc1NC(=O)c1nnn(Cc2cccc(F)c2)c1N | 15% | 3.2µM*[single pt active] | -6% | ·
Cc1cccc(NS(=O)(=O)c2ccc(C)c(C(=O)OCC(=O)Nc3cc(C)on3)c2)c1 | -6% | 10µM* | ? | >57
CC1CCC(NC(=O)c2cc3c(=O)n(C)c4ccccc4c3n2C)CC1 (stereo unspecified) | 18% | 4µM*[single pt active] | -18% | >57
c1ccc(Cn2nnnc2C(c2ccccc2)N2CCN(c3nc4ccccc4s3)CC2)cc1 (stereo unspecified) | 25% | 2% | -9% | >57
COc1ccc(OC)c(NC2c3ccccc3C(=O)N2Cc2ccc3c(c2)OCO3)c1 (stereo unspecified) | 15% | 4µM*[single pt active] | ? | >57
SMILES | AmpC det inh | AmpC nodet inh | Anthrax LT inh | Prx2 Sm inh
c1cncc(CSc2nnc(-c3cccnc3)n2Cc2ccco2)c1 | -3% | -8% | -1% | >57
Cc1nc2c3ccccc3n(CC#N)c(=O)n2n1 | 11% | 2.5µM*[single pt active] | -11% | >57
CC(C)N(Cc1nc(-c2ccc(Cl)cc2)no1)C(=O)CCC1CCCC1 | 9% | 4µM*[single pt active] | ? | >57
CC(C)C[C@@H](CC(=O)N[C@@H](CCC(=O)O)CC(=O)O)NC(=O)[C@@H]1CNCC[C@H]1NC(=O)C[C@H](CCCN)NC(=O)C[C@H](Cc1ccccc1)NC(=O)[C@@H]1CNCC[C@H]1N | -5% | 84% | -6% | >57
COc1ccc(-n2c(=O)c(C)nc3cnc(N(C)C)nc32)cc1 | 0% | 20% | 10µM* | >57
O=c1c(-c2ccc3c(c2)OCCO3)coc2c(CN3CCOCC3)c(O)ccc12 | 12% | 4% | -18% | >57
Cc1cccc(NC(=O)C2CCN(S(=O)(=O)c3cccc4nsnc34)CC2)n1 | 0% | 8% | 19% | >57
COc1cccc([C@@H]2Oc3ccc(OC)cc3/C(=N/OC[C@@H](C)[C@H](OCc3ccccc3)C(C)C)[C@@H]2O)c1 | · | · | 0%[1.6 µM] | ·
NC(N)=N[C@H](CCC(=O)O)C(=O)O | -8% | 7% | 13% | >57
Cc1ccc(-c2nc(NC(=O)CSc3nnc(C)s3)ns2)cc1 | 11% | 4µM*[single pt active] | -12% | >57
O=C(C1CC(c2ccc(F)cc2)=NO1)N1CCN(c2ccccc2)CC1 (stereo unspecified) | 12% | 4µM*[single pt active] | -15% | >57
CCOC(=O)CN1C(=O)C(O)=C(C(C)=O)C1c1ccccc1 (stereo unspecified) | -2% | 1% | · | >57
COc1ccccc1N1CCN(C(=O)CCCC2=NS(=O)(=O)c3ccccc3N2)CC1 | 12% | 4µM*[single pt active] | -10% | >57
COc1ccccc1CN1CCCC2(CCN(C(=O)c3cccn3C)CC2)C1 | -1% | 18% | ? | >57
COc1ccccc1Nc1nc(-c2cccs2)cs1 | -5% | 7.9µM*[single pt active] | ? | ·
COc1ccc(S(=O)(=O)Cc2ccc(C(=O)N3CCN(Cc4ccccc4)CC3)o2)cc1 | 12% | 109% | -11% | >57
Clc1cccc(N2CCN(Cc3nc(-c4ccccc4)no3)CC2)c1 | 13% | 4µM*[single pt active] | ? | >57
O=C(c1csnn1)N1CCC2(CC1)CCN(c1ncccn1)CC2 | 0% | 15% | 4% | >57
Cc1ccc2cc(C#N)c(SCC(=O)NCc3ccco3)nc2c1 | 7% | -24% | -17% | >57
CCc1ccc(Cn2nnc(C(=O)Nc3ccc(OC)cc3OC)c2N)cc1 | 10% | 4µM*[single pt active] | -10% | >57
CCn1cc(C(=O)NC2CCCCC2)c(=O)c2cc(S(=O)(=O)N(C)C)ccc21 | 11% | 4µM*[single pt active] | -9% | >57
COc1ccc(NC(=O)c2cc(CC(C)C)on2)cc1OC | 12% | 4µM*[single pt active] | -5% | >57
O=C(Nc1ccc(Nc2ccccc2)cc1)c1ccc(Br)o1 | 1% | -11% | 13µM* | >57
CO[C@@H]1COC(=O)[C@H](C)NC(=O)C/C=C\[C@@H](C)[C@@H](NS(=O)(=O)c2ccc(C)cc2)COC(=O)C/C=C\[C@@H]1C | · | · | 3%[1.6 µM] | ·
CC(=O)c1ccc(OCC(O)CN2CCCC(C)C2)cc1 (stereo unspecified) | 14% | 3.2µM*[single pt active] | 9% | >57
